Reference: PubChem BioAssay (NCATS)
Where “and” joins values, the source holds several entries; their conditions need not be identical. Equal values may be shown once. Results filed as inconclusive are left out. Values without a mark were called inactive. Calls of active or inactive are those of the source. Calls follow the shape of the dose curve; as a rule, active = well fitted inhibition curve with a large enough effect; inconclusive = small, poorly fitted or top-dose-only effect; inactive = flat fitted curve, though single readings scatter.

How the values were obtained:
CRL-7250 [1] = experiment: Cytotoxic Profiling of Annotated Libraries Using Quantitative High-Throughput Screening (AID 1296008); conditions: Five cell lines viability, CellTiter-Glo ATP luminescence, 48-72 h; max response: stronger effect = lower value; also: potency is read from the fitted curve at half-maximal effect; as to max response: % is scaled to controls: 0 for no effect and ±100 for the full control effect
Procedure, shortened: (§1)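 Cytotoxicity was measured as CellTiter-Glo ATP luminescence, read after 10 min at room temperature. Compound treatment of the cells lasted 48 or 72 hr at 37 degrees Celsius in a qHTS format.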

HEK293 = experiment: as above; conditions: Five cell lines viability, CellTiter-Glo ATP luminescence, 48-72 h; max response: stronger effect = lower value
Procedure, shortened: as §1

HaCat [2] = experiment: as above; conditions: Five cell lines viability, CellTiter-Glo ATP luminescence, 48-72 h; max response: stronger effect = lower value
Procedure, shortened: as §1

NIH3T3 = experiment: as above; conditions: Five cell lines viability, CellTiter-Glo ATP luminescence, 48-72 h; max response: stronger effect = lower value
Procedure, shortened: as §1

HEK293T = experiment: qHTS assay to identify novel small-molecules to repurpose for Merkel cell carcinoma treatment (AID 1296009); conditions: MCC and control cell lines, CellTiter-Glo viability, 72 h; at 44.8 µM (top of the series)
Procedure, shortened: (§2)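 Cell viability measured by CellTiter-Glo following 72 hr compound treatment at 37 degree celsius, with NPC and MIPE libraries tested in 8- and 11-point concentration series.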

KB-3-1 = experiment: Cytotoxic Profiling of Annotated Libraries Using Quantitative High-Throughput Screening (AID 1296008); conditions: Five cell lines viability, CellTiter-Glo ATP luminescence, 48-72 h; max response: stronger effect = lower value; also: potency is read from the fitted curve at half-maximal effect; as to max response: % is scaled to controls: 0 for no effect and ±100 for the full control effect
Procedure, shortened: as §1

HACAT [3] = experiment: qHTS assay to identify novel small-molecules to repurpose for Merkel cell carcinoma treatment (AID 1296009); conditions: MCC and control cell lines, CellTiter-Glo viability, 72 h; at 44.8 µM (top of the series) unless noted
Procedure, shortened: as §2

CRL-7250 [4] = experiment: as above; conditions: MCC and control cell lines, CellTiter-Glo viability, 72 h; at 44.8 µM (top of the series) unless noted
Procedure, shortened: as §2

TAB165 = experiment: qHTS profiling for inhibitors of Plasmodium falciparum proliferation (AID 504749); also: potency is read from the fitted curve at half-maximal effect; conditions: P. falciparum in erythrocytes, SYBR Green DNA, 72 h; series mostly up to 28.7 µM
Procedure, shortened: (§3)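 In a 72 h erythrocytic culture (37 C, humidified, 5% CO2) at 2.5% hematocrit and 0.3% starting parasitemia, compounds were tested; SYBR Green I in detergent lysis buffer stained parasite DNA overnight.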

W2 = experiment: as above; conditions: P. falciparum in erythrocytes, SYBR Green DNA, 72 h; series mostly up to 28.7 µM
Procedure, shortened: as §3
Also: nearly all actives have a fitted effect of over 60% in size.

Structure (SMILES): CCN1CCCC1CNC(=O)C(O)(c1ccccc1)c1ccccc1 (stereo not drawn)
- max response (CRL-7250 [1]): -23.4%
- outcome (HEK293): inactive
- max response (HaCat [2]): -7.18%
- outcome (NIH3T3): inactive
- outcome (HEK293T): inactive

Structure (SMILES): CC(C)=CCN1CC[C@@]2(C)c3cc(O)ccc3C[C@@H]1[C@@H]2C
- max response (CRL-7250 [1]): -10.3%
- max response (HaCat [2]): -13.3%
- max response (KB-3-1): -12.1%
- max response (NIH3T3): -2.79%

Structure (SMILES): Nc1ccccc1C(=O)OCC(O)CO (stereo not drawn)
- max response (CRL-7250 [1]): 1.8%
- outcome (HEK293): inactive
- max response (NIH3T3): -1.39%
- outcome (HEK293T): inactive

Structure (SMILES): CC(C(O)c1ccccc1)N(C)C/C=C/c1ccccc1 (stereo not drawn)
- max response (CRL-7250 [1]): -8.13%
- max response (HEK293): -9.94%
- outcome (HaCat [2]): inactive
- max response (NIH3T3): 2.21%
- outcome (HACAT [3]): inactive

Structure (SMILES): Cc1nnc2n1-c1sc(CCC(=O)N3CCOCC3)cc1C(c1ccccc1Cl)=NC2
- outcome (CRL-7250 [1]): inactive
- outcome (HEK293): inactive
- max response (KB-3-1): -14.1% and 0.342%
- max response (NIH3T3): 2.45%
- outcome (CRL-7250 [4]): inactive
- outcome (HEK293T): inactive

Structure (SMILES): C1CN2CCC1CC2
- max response (CRL-7250 [1]): -5.27%
- max response (HEK293): 1.2%
- outcome (HaCat [2]): inactive
- outcome (NIH3T3): inactive
- outcome (HACAT [3]): inactive

Structure (SMILES): CN(C)C(=S)SSC(=S)N(C)C
- Potency (TAB165): 2.51 µM (active)
- Potency (W2): 0.849 µM (active)
- Potency (CRL-7250 [1]): 0.75 µM (active)
- Potency (HEK293): 0.944 µM (active)
- max response (KB-3-1): -0.0008%
- Potency (NIH3T3): 0.422 µM (active)

Structure (SMILES): COc1cc(C[C@@H](C)N)c(OC)cc1Br
- max response (CRL-7250 [1]): 2.12%
- max response (HaCat [2]): -1.26%
- max response (KB-3-1): -0.0524%
- max response (NIH3T3): -1.11%

Structure (SMILES): COP(=O)(OC)OC=C(Cl)Cl
- Potency (TAB165): inactive
- Potency (W2): 10.7 µM (active)
- outcome (CRL-7250 [1]): inactive
- max response (HEK293): -1.59%
- max response (HaCat [2]): -7.81%
- outcome (NIH3T3): inactive
- outcome (CRL-7250 [4]): inactive

Structure (SMILES): CCNc1nc(Cl)nc(NCC)n1
- Potency (TAB165): inactive
- Potency (W2): inactive
- max response (CRL-7250 [1]): -9.95%
- max response (HEK293): 1.01%
- max response (KB-3-1): -15.4%
- max response (NIH3T3): -12.6%

Structure (SMILES): O=C(N[C@@H]1N=C(c2ccccc2F)c2cccc3c2N(CC3)C1=O)c1cc2ccccc2[nH]1
- max response (CRL-7250 [1]): -34.1%
- max response (HaCat [2]): -2.29%
- max response (KB-3-1): -13.9%
- Potency (NIH3T3): 4.32 µM (active)

Structure (SMILES): CCCN(CCC)CCc1c[nH]c2ccccc12
- max response (CRL-7250 [1]): -1.07%
- max response (HaCat [2]): -5.54%
- max response (KB-3-1): -20.7%
- max response (NIH3T3): 3.34%

Structure (SMILES): O=C(N[C@H]1N=C(c2ccccc2F)c2cccc3c2N(CC3)C1=O)c1cc2ccccc2[nH]1
- max response (CRL-7250 [1]): 2.91%
- max response (HEK293): -7.34%
- outcome (KB-3-1): inactive
- max response (NIH3T3): -0.0973%

Structure (SMILES): COc1cc(CC#N)cc(OC)c1OC
- max response (CRL-7250 [1]): -2.26%
- max response (HEK293): -3.74%
- outcome (HaCat [2]): inactive
- max response (NIH3T3): -3.69%
- outcome (HACAT [3]): inactive

Structure (SMILES): CC[n+]1c(-c2ccccc2)c2cc(N)ccc2c2ccc(N)cc21
- Potency (TAB165): 17.8 nM (active) and 224 nM (active)
- Potency (W2): 21.3 nM (active) and 37.9 nM (active)
- Potency (CRL-7250 [1]): 6.68 µM (active)
- Potency (HEK293): 0.596 µM (active)
- Potency (KB-3-1): 8.2 µM (active) and 23.1 µM (active)

Structure (SMILES): CCc1ccc(C2CCNCC2)cc1
- outcome (CRL-7250 [1]): inactive
- max response (HEK293): -21.3%
- outcome (HaCat [2]): inactive
- max response (NIH3T3): 1.66%
- outcome (CRL-7250 [4]): inactive
- outcome (HACAT [3]): inactive

Structure (SMILES): CCC1(c2cnc[nH]2)Cc2ccccc2C1
- max response (CRL-7250 [1]): -7.94%
- max response (HEK293): -9.84%
- max response (KB-3-1): -12.7% and -2.33%
- outcome (NIH3T3): inactive

Structure (SMILES): CCN(Cc1ccc(Cl)nc1)/C(=C/[N+](=O)[O-])NC
- Potency (TAB165): inactive
- max response (CRL-7250 [1]): -14.2%
- outcome (HEK293): inactive
- outcome (HaCat [2]): inactive
- max response (NIH3T3): 3.9%
- outcome (HACAT [3]): inactive
- outcome (HEK293T): inactive

Structure (SMILES): ClCCCN1CCN(c2cccc(Cl)c2)CC1
- outcome (CRL-7250 [1]): inactive
- outcome (HEK293): inactive
- outcome (HaCat [2]): inactive
- outcome (NIH3T3): inactive
- outcome (HACAT [3]): inactive
- outcome (HEK293T): inactive

Structure (SMILES): O=c1[nH]c2cc(Cl)ccc2n1C1CCNCC1
- outcome (CRL-7250 [1]): inactive
- max response (HEK293): -8.77%
- outcome (HaCat [2]): inactive
- outcome (NIH3T3): inactive
- outcome (CRL-7250 [4]): inactive
- outcome (HACAT [3]): inactive

Structure (SMILES): CN1C2CCC(C)(C)C1CC(OC(=O)C(O)(c1cccs1)c1cccs1)C2 (stereo not drawn)
- max response (CRL-7250 [1]): -6.95%
- max response (HEK293): -10.3%
- outcome (HaCat [2]): inactive
- max response (NIH3T3): -4.3%
- outcome (HACAT [3]): inactive

Structure (SMILES): CCS(=O)(=O)C(C)(C)S(=O)(=O)CC
- Potency (TAB165): inactive
- Potency (W2): inactive
- max response (CRL-7250 [1]): -10.9%
- max response (HEK293): 1.49%
- max response (KB-3-1): 3.51%
- max response (NIH3T3): -2.98%

Structure (SMILES): Cc1cccc(Cc2cnc[nH]2)c1C
- max response (CRL-7250 [1]): -4.56%
- max response (HaCat [2]): -10%
- max response (KB-3-1): -11.3%
- max response (NIH3T3): -2.68%

Structure (SMILES): CCc1cc(OC)c(C[C@H](C)N)cc1OC
- max response (CRL-7250 [1]): -4.69%
- max response (HaCat [2]): 0.504%
- max response (KB-3-1): -8.43%
- max response (NIH3T3): -16.2%

Structure (SMILES): CCCCCCCCCCCC[N+](C)(C)CCOc1ccccc1
- Potency (TAB165): 5.62 µM (active)
- Potency (W2): 3.79 µM (active)
- Potency (CRL-7250 [1]): 18.8 µM (active)
- Potency (HEK293): 8.41 µM (active)
- Potency (HaCat [2]): 16.8 µM (active)

Structure (SMILES): CC(Cc1ccccc1)NCCCCl (stereo not drawn)
- outcome (CRL-7250 [1]): inactive
- max response (HEK293): 0.613%
- outcome (HaCat [2]): inactive
- max response (NIH3T3): 3.33%
- outcome (CRL-7250 [4]): inactive
- outcome (HACAT [3]): inactive

Structure (SMILES): CN1C(=O)[C@@H](NC(=O)c2cc3ccccc3[nH]2)N=C(c2ccccc2)c2ccccc21
- Potency (TAB165): 10 µM (active)
- Potency (W2): 7.57 µM (active)
- max response (CRL-7250 [1]): -23.4%
- Potency (HEK293): 11.9 µM (active)
- max response (KB-3-1): 1.71%

Structure (SMILES): CC(CC(C(N)=O)(c1ccccc1)c1ccccc1)N(C)C (stereo not drawn)
- max response (CRL-7250 [1]): -1.58%
- outcome (HEK293): inactive
- max response (HaCat [2]): -10.9%
- outcome (NIH3T3): inactive
- outcome (HEK293T): inactive
